Test results as given in the supplement of paper PMC6555819.

Legend:
Test in all cases: PBM binding z-score (relative to random genomic background probes); higher = stronger binding; sequences stand for … in GC…GCGATTGACAGCGTAGAATGAAGG
[1] = system: FXR:RXRa (NR concentration 270 nM, RXRa partner concentration 90 nM)
Summary of the method: (§1)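 Regression normalization was applied to scanned fluorescence from custom Agilent 4×180K protein-binding microarrays. Before scanning, arrays were incubated 1 h with ligand-free nuclear receptor dimers, and binding was detected with antibodies against each partner (one per run). Binding z-scores use the random background probes as reference.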

[2] = system: LXRa:RXRa (NR concentration 270 nM, RXRa partner concentration 90 nM)
Summary of the method: as §1

[3] = system: LXRa homodimer (NR concentration 270 nM)
Summary of the method: as §1

[4] = system: LXRb:RXRa (NR concentration 270 nM, RXRa partner concentration 90 nM)
Summary of the method: as §1

[5] = system: LXRb homodimer (NR concentration 270 nM)
Summary of the method: as §1

[6] = system: PPARa:RXRa (NR concentration 270 nM, RXRa partner concentration 90 nM)
Summary of the method: as §1

[7] = system: PPARg:RXRa (NR concentration 180 nM, RXRa partner concentration 90 nM)
Summary of the method: as §1

[8] = system: PPARg:RXRa 270nM:90nM, anti-RXR (NR concentration 270 nM, RXRa partner concentration 90 nM)
Summary of the method: as §1

[9] = system: PPARg:RXRa 30nM:10nM, anti-RXR (NR concentration 30 nM, RXRa partner concentration 10 nM)
Summary of the method: as §1

[10] = system: PPARg:RXRa 90nM:30nM, anti-RXR (NR concentration 90 nM, RXRa partner concentration 30 nM)
Summary of the method: as §1

[11] = system: PPARg:RXRa DBDmut IVT, anti-RXR (DBD mutation: RXRa K156A/R161A, NR concentration 270 nM, RXRa partner concentration 90 nM)
Summary of the method: as §1

[12] = system: PPARg:RXRa IVT, anti-PPARg (NR concentration 270 nM, RXRa partner concentration 90 nM)
Summary of the method: as §1

[13] = system: PPARg DBDmut:RXRa IVT, anti-PPARg (DBD mutation: PPARg1 K132A/R137A, NR concentration 270 nM, RXRa partner concentration 90 nM)
Summary of the method: as §1

[14] = system: PPARg DBDmut IVT, anti-PPARg (DBD mutation: PPARg1 K132A/R137A, NR concentration 270 nM)
Summary of the method: as §1

[15] = system: PPARg homodimer (NR concentration 180 nM)
Summary of the method: as §1

[16] = system: PXR:RXRa (NR concentration 270 nM, RXRa partner concentration 90 nM)
Summary of the method: as §1

[17] = system: PXR homodimer (NR concentration 270 nM)
Summary of the method: as §1

[18] = system: RARa:RXR (NR concentration 270 nM, RXRa partner concentration 90 nM)
Summary of the method: as §1

[19] = system: RARa homodimer (NR concentration 270 nM)
Summary of the method: as §1

[20] = system: RARb:RXRa (NR concentration 270 nM, RXRa partner concentration 90 nM)
Summary of the method: as §1

Sequence | PBM binding z-score [1] | PBM binding z-score [2] | PBM binding z-score [3] | PBM binding z-score [4] | PBM binding z-score [5] | PBM binding z-score [6] | PBM binding z-score [7] | PBM binding z-score [8] | PBM binding z-score [9] | PBM binding z-score [10] | PBM binding z-score [11] | PBM binding z-score [12] | PBM binding z-score [13] | PBM binding z-score [14] | PBM binding z-score [15] | PBM binding z-score [16] | PBM binding z-score [17] | PBM binding z-score [18] | PBM binding z-score [19] | PBM binding z-score [20]
TAGCCTAGGTCGGATCGGGCCAGTATACGCTATA | -0.358 | -0.506 | -0.432 | -0.741 | -0.754 | -0.324 | 0.0462 | -0.371 | -0.755 | -0.538 | -0.693 | -0.327 | -0.89 | -0.506 | -1.19 | -0.228 | -0.533 | 0.382 | -0.683 | 0.204
TAGCCTAGGTCATTCGGGGGCCAGTATAGAAAGC | 5.41 | 4.7 | 1.38 | 5.3 | 9.24 | 4.26 | 3.69 | 4.12 | 1.38 | 3.17 | 2.62 | 4.33 | 2.22 | 5 | 1.93 | 3.84 | 0.257 | 3.92 | 0.944 | 3.99
AGAATGAGGTTATTAGGATCAGGGAATTGCGGTC | 2.04 | 1.69 | 0.286 | 1.38 | 0.314 | 2.79 | 2.39 | 2.69 | 0.762 | 1.59 | 3.64 | 3.55 | 0.306 | 0.466 | 1.24 | 1.38 | 0.752 | 1.57 | 1.06 | 1.53
TAGCCTAGGTCAGATCGAGCCAGTATACGCTATA | 1.14 | 0.783 | -0.473 | 0.421 | -0.463 | 1.42 | 0.564 | 0.606 | -0.102 | 0.29 | 0.497 | 1.39 | -0.253 | -0.42 | -0.43 | 0.136 | -0.429 | 0.664 | -0.528 | 2.81
GATACAGGGTCAGCTAGAGGCGAGAGTATGGAAA | 4.63 | 2.33 | -0.47 | 2.27 | -0.792 | 4.46 | 3.77 | 3.24 | 1.08 | 1.87 | 1.45 | 2.17 | -0.6 | -0.459 | 1.77 | 2.25 | -0.498 | 3.52 | 0.0279 | 4.1
TTACCAAGGTGAAAGGCCGTTGATGCACGCCTTG | 0.494 | 0.431 | -0.517 | 0.397 | -0.951 | 2.49 | 3.77 | 4.98 | 2.95 | 4.9 | 1.83 | 3.1 | 1.11 | -0.0172 | 1.5 | 0.172 | -0.516 | 1.1 | -0.123 | 1.66
TCGTGTAGATCAATAGAGGTTAAGAAAGTGCGCT | 0.712 | 3.48 | 0.576 | 1.76 | -0.163 | 1.86 | 0.088 | 1.57 | 2.53 | 2.13 | 1.64 | 0.537 | -0.0229 | -0.0334 | 0.586 | 2.99 | 0.386 | 1.79 | 0.575 | 0.822
TCATATAGGTAGAGGTGAAAGTCGAACGATATGA | 0.743 | 0.996 | -0.23 | 0.833 | -0.246 | 2.43 | 1.96 | 3.02 | 3.6 | 3.28 | 2.29 | 2.16 | 2 | 0.275 | 0.614 | 0.78 | 0.269 | 1.22 | 0.173 | 1.31
CGTCCAAGGTCAGAGACGTCAGTGAATGCCGAGT | 4.49 | 2.77 | -0.161 | 1.87 | -0.32 | 3.7 | 1.97 | 2.41 | 0.132 | 1.48 | 2.2 | 1.74 | -0.306 | -0.0249 | 1.43 | 2.14 | 0.599 | 2.75 | 0.197 | 4.37
TCGAGTAGGTTAGTCGGGGCATTCATCCAACATA | 0.0168 | -0.035 | 0.0686 | 0.86 | -0.262 | 0.795 | 0.0659 | 0.755 | 1.55 | 0.83 | 2.52 | 2.11 | 0.0178 | -0.145 | 0.384 | 0.279 | 0.0478 | 0.5 | -0.336 | 0.665
GCTCGGAGGACAAGGTGAGAGCTTTGTCCGTAGA | -0.399 | -0.339 | -1.2 | -0.463 | -1.12 | -0.0348 | -0.809 | -0.0501 | -1.12 | -0.422 | -0.575 | 0.359 | -0.51 | -0.882 | -0.374 | -0.472 | -0.908 | -0.166 | -1.13 | 1.52
AGAATGAGGTTACCAAGGATCAGGGAAACGCTTG | 1.77 | 4.49 | -0.144 | 2.06 | -0.102 | 3.69 | 2.58 | 2.47 | 1.09 | 1.97 | 3.39 | 3.37 | 1.28 | 0.207 | 0.544 | 1.28 | 0.0221 | 2.01 | -0.233 | 2.04
TCGAGTAGGTTAGTCGGAGCATTCAGCCAACATA | -0.453 | -0.512 | -0.667 | -0.741 | -1.46 | 0.0631 | -0.127 | 0.379 | 0.624 | 0.538 | 2.04 | 1.68 | -0.361 | -0.571 | 0.0245 | -0.452 | -0.761 | -0.167 | -0.593 | -0.208
CAAACTAGGTCACCGGAAGGTCGAAGTCCGCATG | 4.63 | 4.34 | 1.21 | 3.06 | 0.673 | 5.6 | 9.2 | 7.5 | 5.41 | 7.33 | 8.58 | 9.05 | 2.73 | 2.92 | 3.05 | 3.91 | 0.000336 | 4.49 | 1.1 | 4.8
